Data taken from PubChem BioAssay.

These compounds were tested against Albumin (Bos taurus) (UniProt P02769) (assay: compounds binding labelled BSA control protein – biochemical, small-molecule microarray, Alexa647 label, 635/667 nm fluorescence, artefact control for SMM control protein annotation, profiling panel (AID 1118;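 also: score merges 667 nm emission intensity and signal-to-noise per printed compound spot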)). Details: BSA-A647 binding, fluorescence 635 nm, higher = more signal.
Albumin (Bos taurus), sequence (P02769 whole entry, looked up): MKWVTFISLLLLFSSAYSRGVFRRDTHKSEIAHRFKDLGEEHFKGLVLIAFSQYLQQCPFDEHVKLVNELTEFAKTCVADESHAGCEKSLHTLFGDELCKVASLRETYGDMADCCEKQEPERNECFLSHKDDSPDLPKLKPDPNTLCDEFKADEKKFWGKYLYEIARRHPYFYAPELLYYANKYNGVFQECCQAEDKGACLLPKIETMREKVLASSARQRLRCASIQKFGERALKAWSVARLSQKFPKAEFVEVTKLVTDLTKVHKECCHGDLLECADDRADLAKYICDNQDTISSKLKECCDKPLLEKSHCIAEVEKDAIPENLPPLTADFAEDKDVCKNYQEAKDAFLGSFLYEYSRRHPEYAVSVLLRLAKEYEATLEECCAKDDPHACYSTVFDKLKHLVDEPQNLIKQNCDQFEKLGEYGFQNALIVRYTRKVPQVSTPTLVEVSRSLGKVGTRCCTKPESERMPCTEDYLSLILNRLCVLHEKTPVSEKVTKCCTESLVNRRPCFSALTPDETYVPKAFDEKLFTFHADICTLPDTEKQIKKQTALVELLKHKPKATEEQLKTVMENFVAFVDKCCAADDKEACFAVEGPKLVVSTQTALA

Compound	composite z-score
CC#CC(=O)Oc1ccccc1C=CC(=O)OCC	-0.138
CC(C)CNC(=O)[C@@]1(Cc2ccccc2I)c2ccccc2C(=O)N(C2CCCCC2)[C@H]1c1ccc(CO)cc1	0.82
O=C(c1ccccc1)N1C(=O)[C@]2(COC(c3ccc(OCCCO)cc3)=N2)Cc2ccccc21	0.368
CC(C)(C)OC(=O)CC[C@]1(C(=O)N2CCOCC2)N=C(c2ccc(OCCCO)cc2)O[C@H]1c1ccccc1N=[N+]=[N-]	0.55
COCCOC(=O)N1C(=O)[C@@]2(c3cc(C#CCC(C(=O)OC)C(=O)OC)ccc31)[C@H](c1ccccc1OCCO)N1[C@H](c3ccccc3)[C@H](c3ccccc3)OC(=O)[C@H]1[C@@H]2C(=O)NC[C@H](O)c1ccccc1	-0.841
COCCCNC(=O)[C@]1(CCC(=O)OC(C)(C)C)N=C(c2ccc(OCCCO)cc2)O[C@@H]1c1ccccc1CN=[N+]=[N-]	0.839
CCOC(=O)C1=C[C@@H](C(C)(C)C)N(S(=O)(=O)c2ccc(C)cc2)[C@H]1c1ccc(F)cc1	0.316
COc1cc(NN2C(C(O)c3ccco3)C=CC3C(=O)N(c4ccccc4)C(=O)C32)cc(OC)c1OC (stereo not given)	0.877
CCC(CC)C(O)C1C=CC2C(=O)NC(=O)C2N1Nc1ccc(Cl)cc1Cl (stereo not given)	0.869
CCCC[C@H]1OB(O)C[C@H]2C1=C(COC)Cn1c(=O)n(-c3ccccc3)c(=O)n12	0.0697
C=C(COC)/C(=C/C[C@@H](OC(C)=O)c1ccc(OCCO)cc1)c1cnc2ccccc2c1	0.0772
CN(C)C(=O)[C@@]1(CCS(=O)(=O)c2ccccc2)COC(c2ccc(OCCCO)cc2)=N1	0.401
CCCCCCc1nc(-c2ccc(OC)nc2)cc2c1[Si](C(C)C)(C(C)C)O[C@H]2c1ccccc1	-0.807
O=C(CS)NCCCCCCNC(=O)[C@@H]1C[C@@H]2C(=O)N[C@@H](Cc3ccccc3)C(=O)N2[C@@H]1c1cccc(OCCO)c1	-0.623
COC(=O)[C@@]1(Cc2ccc(OC)cc2)[C@H]2c3cc(C(=O)N(C)C)n(Cc4ccc(S(C)(=O)=O)cc4)c3C[C@H]2CN1C(=O)c1ccccc1	0.49
O=C1C[C@@](C(=O)NC2CC2)(c2ccc([N+](=O)[O-])cc2)[C@@H](c2ccc(CO)cc2I)N1C1CCCCC1	0.554
CN1C=C(C(=O)OCCS(C)(=O)=O)C(C(=O)OCCS(C)(=O)=O)=CC(c2ccc(CO)cc2)=CC1C1CC1 (stereo not given)	-0.0317
O=C1NC(=O)C2C1C=CC(C(O)c1cc(C(F)(F)F)cc(C(F)(F)F)c1)N2Nc1ccccn1 (stereo not given)	0.0063

Compound	composite z-score
CN(C)CCCCCCNC(=O)[C@@H]1C[C@@H]2C(=O)N[C@@H](Cc3ccccc3)C(=O)N2[C@@H]1c1ccc(O)cc1	-0.0568
Cc1nc2cc(Br)ccc2c(=O)o1	0.367
O=C(NC1CC1)[C@@H]1c2ccccc2C(=O)N(Cc2ccccc2Cl)[C@H]1c1ccc(CO)cc1	-0.243
O[C@@H](Cc1ccccc1)[C@H]1C2C=CCCC=C2CN1Cc1cccc(Cl)c1 (stereo not given in full)	0.478
COCCOC(=O)N1C(=O)[C@@]2(c3cc(C#CCNC(N)=O)ccc31)[C@H](C(=O)N1CCN(c3ncccn3)CC1)[C@H]1C(=O)O[C@H](c3ccccc3)[C@H](c3ccccc3)N1[C@@H]2c1ccc(OCCO)cc1	0.521
COCCOC(=O)N1C(=O)[C@@]2(c3cc(C#CCNC(N)=O)ccc31)[C@H](C(=O)Nc1nc3ccccc3s1)[C@H]1C(=O)O[C@H](c3ccccc3)[C@H](c3ccccc3)N1[C@@H]2c1ccc(OCCO)cc1	-0.28
CC(C)C(O)C1C=CC2C(=O)N(c3ccccc3)C(=O)C2N1Nc1ccc([N+](=O)[O-])cc1 (stereo not given)	0.963
CCOC(=O)C[C@H]1[C@H](OC(=O)c2ccccc2-c2ccccc2)[C@@H](NC(=O)CC(C)C)c2cc(OCCCO)ccc2N1C(=O)Cc1ccc(OC)cc1	0.401
C=C(CCCC)/C(=C/C[C@H](OC(C)=O)c1ccccc1OCCO)c1cc(C(=O)OC)ccc1OC	0.0908
C=CCC(OC(C)=O)[C@@H]1[C@@H](N(Cc2ccc(-c3ccccc3)cc2)C(=O)Cc2ccc(OC)cc2)c2cc(OCCCO)ccc2N1C(=O)Cc1ccc2ccccc2c1 (stereo not given in full)	0.0549
COc1ccc(CCNC(=O)[C@@]2(Sc3ccc(C)cc3)CC(=O)N(C3Cc4ccccc4C3)[C@@H]2c2ccc(CO)cc2I)cc1	-0.101
COC(=O)[C@@]1(Cc2ccccc2)N=C(c2ccc(OCCCO)cc2)O[C@H]1c1ccccc1	0.103
COCCOC(=O)N1C(=O)[C@@]2(c3cc(C#CCC(C(=O)OC)C(=O)OC)ccc31)[C@H](c1ccccc1OCCO)N1[C@H](c3ccccc3)[C@H](c3ccccc3)OC(=O)[C@H]1[C@@H]2C(=O)N1CCN(c2ncccn2)CC1	0.846
C=C(CCCC)/C(=C/C[C@@H](OC(=O)c1ccncc1)c1ccc(OCCO)cc1)c1cc(C(=O)OC)ccc1OC	0.445
CCCCN1CC=CC23O[C@@H]4C=CCCOC(=O)C4[C@H]2C(=O)N(CCCCCCO)[C@@H]3C1=O (stereo not given in full)	0.339
CN(C)CCCC[C@@H]1NC(=O)[C@H]2C[C@@H](C(=O)NCCCCCCN)[C@@H](c3ccc(O)cc3)N2C1=O	0.887
COc1ccc(-c2cc3c(c(-c4ccc(Oc5ccccc5)cc4)n2)[Si](C(C)C)(C(C)C)OC3)cn1	-0.344
